target: AMP-activated protein kinase, AMPK (Homo sapiens) (UniProt P54646+O43741+P54619+Q9UGJ0+Q9Y478+Q13131+Q9UGI9); assay: AMP-dependent Kinase enzyme assay. An in vitro enzyme assay that detects ADP turnover that is directly proportional to AMPK activity. This uses naive AMPK that is activated during the assay with MK-8722; format: functional; design: scale not given: direction of the effect not stated beside the values; conditions: 30 µM

Structure (SMILES)	Percent Effect [%]
CCNC(=O)[C@@H]1C[C@H](N)CN1C(=O)c1c[nH]c2ccccc12	6.06
c1cnc(N2CCCC(Cc3nccs3)C2)nc1 (centres undefined)	0.818
CCc1ccc2nc(-c3cnn(C)c3)cc(C(=O)N3CCOCC3)c2c1	8.54
Cn1nccc1CN1CCOC(c2cccc(Nc3ccccn3)n2)C1 (centres undefined)	5.54
CNC(=O)CNC(=O)NCc1cc2c(s1)CCC(C)(C)C2	-2.89
Oc1cc(C2CCCCN2Cc2cccs2)nc(-c2ccccn2)n1 (centres undefined)	23.4
CCCn1cc(NC(=O)c2cccc(CN3CC=CC3)c2)nn1	3.97
CCN(C(=O)CN1CCCN(c2nc(C)ns2)CC1)C1CC1	5.97
CC(CNC(=O)c1c[nH]nn1)Oc1ccc(Cl)cc1 (centres undefined)	3.24
CC(=O)Nc1ccc(CNC(=O)CNCc2nnc(C)o2)cc1	-8.94
c1cnn(C2CN(c3nc(-c4ccncc4)nc4c3CCC4)C2)c1	1.13
NC(=O)c1ccc(NC(=O)N2CCN(c3cccs3)CC2)c(F)c1	2.09
CN(Cc1ccsc1)C(=O)c1nc(N2CCCC2)ncc1Cl	-1.6
CC1(C)Cc2nc(C(C)(C)C)ncc2C(NC(=O)CN)C1 (centres undefined)	-5.88
COC1CCN(c2ccc(F)cc2CN(C)S(C)(=O)=O)CC1	6.29
CC(NC(=O)N1CCC1)c1ccc(S(C)(=O)=O)cc1 (centres undefined)	4.53
CC1CN(CC(=O)NCCc2ccccc2)CCN1c1nccs1 (centres undefined)	25.7
CCN(C(=O)CS(=O)(=O)c1cc(OC)c(OC)cc1C)C1CC1	19.2
O=S(=O)(NC1CCCOC1)c1ccc(C(F)(F)F)nc1 (centres undefined)	7.35
O=C(O)c1ccc(C2CCCN(C(=O)c3ccc[nH]3)C2)cc1 (centres undefined)	3.76

Structure (SMILES)	Percent Effect [%]
Cc1nc(COC(=O)c2cccc3c2OCCO3)cs1	3.39
CCOc1ccccc1C(=O)NCc1nncn1C1CC1	-9.44
O=C(O)[C@@H]1CN(CCOCCO)C[C@H]1c1ccccc1	1.29
Cc1cc(Cl)c(C)c(S(=O)(=O)N2CCN(Cc3ccccn3)CC2)c1Cl	1.09
COc1ccc(-c2cc(C3CC3)c(C#N)c(N)n2)cc1F	9.02
COCC[C@]1(O)CCN(CC(=O)NCc2ccccn2)C[C@H]1C	9.06
Cc1ccc(-c2nc(CN3CCOCC3)no2)cc1N1CCNC1=O	7.88
CCC(c1ccc(F)cc1)S(=O)(=O)CCO (centres undefined)	0.117
CN(Cc1n[nH]c2c1CCC2)C(=O)c1cc(-c2cccn2C)n[nH]1	-16.6
CCCC1(CO)CCCN(C(=O)CNC(C)=O)C1 (centres undefined)	-1.86
Cc1ccccc1Oc1ncccc1CNC(=O)Cn1cccnc1=O	-5.58
CC1CCN(CC(=O)N(C)CCc2noc(C3CC3)n2)C1=O (centres undefined)	-1.6
CC(NC(=O)N1CCCCCC1)c1ccc(S(N)(=O)=O)cc1 (centres undefined)	5.75
CN(Cc1ccc2c(c1)OCO2)Cc1cscn1	-5.54
COc1cc(Cl)ccc1CNC(=O)N(C)C(C)CS(C)(=O)=O (centres undefined)	-1.65
Cn1nccc1CN1CCOC(c2ccc(-c3cncnc3)cn2)C1 (centres undefined)	9.64
C[C@@H]1CN(S(=O)(=O)N2CCCCCC2)C[C@@]1(O)C1CCC1	-7.79
CC(CC(=O)c1ccco1)NC(=O)c1ccccn1 (centres undefined)	-8.76
Cc1csc(C(=O)N2CC(S(=O)(=O)C3CCCCC3)C2)c1	-2.28
